Key:
Experiment in all cases: DAPPL (digital affinity profiling via proximity ligation, sequencing); 10 mM Tris-HCl pH 7.5, 50 mM NaCl, 1 mM DTT, 4% glycerol, room temperature, 30 min; GST-TFs on glutathione beads, 16-mer random dsDNA library, 0.1% formaldehyde crosslink after washing; high values mean tight binding
Conditions in all cases: protein: recombinant; tags: N-terminal GST; dsDNA, one strand shown
ERF = target: T1, ERF (Homo sapiens, UniProt P50548 1-548)
T1 sequence: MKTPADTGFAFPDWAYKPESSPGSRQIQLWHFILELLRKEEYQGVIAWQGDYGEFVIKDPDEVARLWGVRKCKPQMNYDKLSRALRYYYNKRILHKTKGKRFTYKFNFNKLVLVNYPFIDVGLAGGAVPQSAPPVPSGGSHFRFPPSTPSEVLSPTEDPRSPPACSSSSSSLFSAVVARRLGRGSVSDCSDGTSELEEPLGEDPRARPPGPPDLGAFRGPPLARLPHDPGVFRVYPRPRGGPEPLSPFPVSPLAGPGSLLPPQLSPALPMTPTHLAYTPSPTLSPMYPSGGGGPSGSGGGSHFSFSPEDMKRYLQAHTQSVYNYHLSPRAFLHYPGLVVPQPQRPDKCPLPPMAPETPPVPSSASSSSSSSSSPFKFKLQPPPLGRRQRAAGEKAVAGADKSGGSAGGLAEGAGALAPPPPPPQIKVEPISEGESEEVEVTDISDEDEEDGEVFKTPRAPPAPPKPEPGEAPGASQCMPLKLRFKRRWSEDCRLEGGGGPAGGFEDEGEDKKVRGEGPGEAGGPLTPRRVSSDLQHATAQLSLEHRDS
Summary of the method: (§1)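 Binding signal is each hexamer's read frequency for a factor divided by its frequency in the tag-only sample. The factors were GST-fused human transcription factors from yeast, captured on glutathione beads, DNA-barcoded and pooled with that sample. Pools were incubated with 200 nmole of a random double-stranded 16-mer DNA library in Tris/NaCl/DTT/glycerol buffer at room temperature for 30 min, then washed, crosslinked with 0.1% formaldehyde, proximity-ligated with BsaI/T4 ligase (1 h, 37 °C), PCR-amplified and sequenced on an Illumina NextSeq500.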

ETV3L = target: T2, ETV3L (Homo sapiens, UniProt Q6ZN32 1-361)
T2 sequence: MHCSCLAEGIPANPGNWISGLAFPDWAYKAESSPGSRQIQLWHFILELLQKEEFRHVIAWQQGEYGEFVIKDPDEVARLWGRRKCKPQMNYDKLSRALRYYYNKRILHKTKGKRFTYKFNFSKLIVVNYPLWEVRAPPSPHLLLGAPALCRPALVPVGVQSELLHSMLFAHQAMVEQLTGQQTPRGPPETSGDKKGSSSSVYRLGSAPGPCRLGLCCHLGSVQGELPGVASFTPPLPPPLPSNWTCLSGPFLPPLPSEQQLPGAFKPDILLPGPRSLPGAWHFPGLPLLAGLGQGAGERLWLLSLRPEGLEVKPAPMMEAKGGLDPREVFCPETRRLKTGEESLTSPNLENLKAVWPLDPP
Summary of the method: as §1

ETS2 = target: T3, ETS2 (Homo sapiens, UniProt P15036 1-469)
T3 sequence: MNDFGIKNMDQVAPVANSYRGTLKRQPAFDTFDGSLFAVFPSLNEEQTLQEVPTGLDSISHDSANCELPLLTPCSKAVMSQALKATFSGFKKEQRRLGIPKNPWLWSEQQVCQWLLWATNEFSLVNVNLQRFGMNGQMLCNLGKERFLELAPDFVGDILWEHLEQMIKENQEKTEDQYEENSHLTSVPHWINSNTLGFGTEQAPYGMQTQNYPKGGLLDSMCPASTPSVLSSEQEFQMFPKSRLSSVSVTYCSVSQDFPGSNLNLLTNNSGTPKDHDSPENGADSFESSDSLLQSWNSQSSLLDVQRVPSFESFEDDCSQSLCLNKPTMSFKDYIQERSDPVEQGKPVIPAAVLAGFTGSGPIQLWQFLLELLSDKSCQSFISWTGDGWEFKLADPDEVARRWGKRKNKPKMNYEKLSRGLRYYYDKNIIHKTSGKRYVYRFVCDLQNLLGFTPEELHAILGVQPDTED
Summary of the method: as §1

SPDEF = target: T4, SPDEF (Homo sapiens, UniProt O95238 1-335)
T4 sequence: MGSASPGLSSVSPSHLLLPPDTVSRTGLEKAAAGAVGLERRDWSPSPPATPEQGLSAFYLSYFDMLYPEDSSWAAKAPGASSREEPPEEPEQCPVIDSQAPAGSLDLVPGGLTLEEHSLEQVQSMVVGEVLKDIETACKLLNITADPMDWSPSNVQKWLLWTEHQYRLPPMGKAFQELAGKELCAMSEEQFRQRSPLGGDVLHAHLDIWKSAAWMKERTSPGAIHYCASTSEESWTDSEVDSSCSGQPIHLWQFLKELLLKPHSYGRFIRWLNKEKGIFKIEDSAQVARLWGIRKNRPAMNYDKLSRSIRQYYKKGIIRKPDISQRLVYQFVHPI
Summary of the method: as §1

ETV7 = target: T5, ETV7 (Homo sapiens, UniProt Q9Y603 1-341)
T5 sequence: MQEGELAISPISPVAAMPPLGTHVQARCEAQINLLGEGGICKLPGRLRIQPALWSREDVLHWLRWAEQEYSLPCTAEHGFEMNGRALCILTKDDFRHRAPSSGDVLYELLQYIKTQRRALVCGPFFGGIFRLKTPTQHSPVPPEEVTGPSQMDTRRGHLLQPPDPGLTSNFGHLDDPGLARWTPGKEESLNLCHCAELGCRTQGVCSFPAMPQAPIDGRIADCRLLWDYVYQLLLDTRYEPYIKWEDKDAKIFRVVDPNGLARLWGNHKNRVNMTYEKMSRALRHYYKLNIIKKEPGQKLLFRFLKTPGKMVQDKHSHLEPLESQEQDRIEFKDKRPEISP
Summary of the method: as §1

ELF5 = target: T6, ELF5 (Homo sapiens, UniProt Q9UKW6-2 1-255)
T6 sequence: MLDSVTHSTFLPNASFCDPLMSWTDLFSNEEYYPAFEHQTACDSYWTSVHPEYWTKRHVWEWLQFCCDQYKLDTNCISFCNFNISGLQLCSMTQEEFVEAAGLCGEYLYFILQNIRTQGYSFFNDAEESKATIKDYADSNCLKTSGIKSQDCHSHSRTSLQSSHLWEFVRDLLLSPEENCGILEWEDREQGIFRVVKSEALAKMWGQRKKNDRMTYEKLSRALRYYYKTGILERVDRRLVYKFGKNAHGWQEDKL
Summary of the method: as §1

ETV3 = target: T7, ETV3 (Homo sapiens, UniProt P41162-2 1-143)
T7 sequence: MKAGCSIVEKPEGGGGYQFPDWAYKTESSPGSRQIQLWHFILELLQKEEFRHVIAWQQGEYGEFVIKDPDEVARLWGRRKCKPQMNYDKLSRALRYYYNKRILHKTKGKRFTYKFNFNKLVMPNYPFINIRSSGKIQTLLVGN
Summary of the method: as §1

ETV6 = ETV6 (Homo sapiens, UniProt P41212 1-452)
Sequence of ETV6 (P41212 whole entry): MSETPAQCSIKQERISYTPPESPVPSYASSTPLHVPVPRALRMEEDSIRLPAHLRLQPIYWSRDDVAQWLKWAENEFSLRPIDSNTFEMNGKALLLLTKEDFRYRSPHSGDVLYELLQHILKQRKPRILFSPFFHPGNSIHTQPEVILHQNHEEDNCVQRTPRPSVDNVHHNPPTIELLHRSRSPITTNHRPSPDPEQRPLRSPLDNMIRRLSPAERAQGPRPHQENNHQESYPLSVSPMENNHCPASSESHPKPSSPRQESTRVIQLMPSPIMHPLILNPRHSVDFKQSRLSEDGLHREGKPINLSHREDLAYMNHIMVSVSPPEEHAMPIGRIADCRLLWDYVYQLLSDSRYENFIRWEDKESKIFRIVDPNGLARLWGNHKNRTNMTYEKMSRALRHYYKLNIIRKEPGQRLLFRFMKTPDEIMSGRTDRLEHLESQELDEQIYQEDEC
Summary of the method: as §1

Row | Sequence | binding signal (ERF) | binding signal (ETV3L) | binding signal (ETS2) | binding signal (SPDEF) | binding signal (ETV7) | binding signal (ELF5) | binding signal (ETV3) | binding signal (ETV6)
1 | ATACAG | 1.16 fold enrichment (6-mer frequency, TF over GST control) | 1.1 fold enrichment (6-mer frequency, TF over GST control) | 1.17 fold enrichment (6-mer frequency, TF over GST control) | 1.21 fold enrichment (6-mer frequency, TF over GST control) | 1.18 fold enrichment (6-mer frequency, TF over GST control) | 1.17 fold enrichment (6-mer frequency, TF over GST control) | 1.18 fold enrichment (6-mer frequency, TF over GST control) | 1.12 fold enrichment (6-mer frequency, TF over GST control)
2 | TATATC | 1.61 fold enrichment (6-mer frequency, TF over GST control) | 1.56 fold enrichment (6-mer frequency, TF over GST control) | 1.64 fold enrichment (6-mer frequency, TF over GST control) | 2.19 fold enrichment (6-mer frequency, TF over GST control) | 1.48 fold enrichment (6-mer frequency, TF over GST control) | 1.66 fold enrichment (6-mer frequency, TF over GST control) | 1.68 fold enrichment (6-mer frequency, TF over GST control) | 1.5 fold enrichment (6-mer frequency, TF over GST control)
3 | TTACAG | 1.32 fold enrichment (6-mer frequency, TF over GST control) | 1.22 fold enrichment (6-mer frequency, TF over GST control) | 1.21 fold enrichment (6-mer frequency, TF over GST control) | 1.18 fold enrichment (6-mer frequency, TF over GST control) | 1.22 fold enrichment (6-mer frequency, TF over GST control) | 1.16 fold enrichment (6-mer frequency, TF over GST control) | 1.16 fold enrichment (6-mer frequency, TF over GST control) | 1.19 fold enrichment (6-mer frequency, TF over GST control)
4 | TTGTTA | 1.28 fold enrichment (6-mer frequency, TF over GST control) | 1.35 fold enrichment (6-mer frequency, TF over GST control) | 1.34 fold enrichment (6-mer frequency, TF over GST control) | 1.26 fold enrichment (6-mer frequency, TF over GST control) | 1.35 fold enrichment (6-mer frequency, TF over GST control) | 1.29 fold enrichment (6-mer frequency, TF over GST control) | 1.3 fold enrichment (6-mer frequency, TF over GST control) | 1.33 fold enrichment (6-mer frequency, TF over GST control)
5 | AAATGA | 1.42 fold enrichment (6-mer frequency, TF over GST control) | 1.29 fold enrichment (6-mer frequency, TF over GST control) | 1.29 fold enrichment (6-mer frequency, TF over GST control) | 1.18 fold enrichment (6-mer frequency, TF over GST control) | 1.42 fold enrichment (6-mer frequency, TF over GST control) | 1.25 fold enrichment (6-mer frequency, TF over GST control) | 1.43 fold enrichment (6-mer frequency, TF over GST control) | 1.47 fold enrichment (6-mer frequency, TF over GST control)
6 | TAATTT | 1.43 fold enrichment (6-mer frequency, TF over GST control) | 1.48 fold enrichment (6-mer frequency, TF over GST control) | 1.41 fold enrichment (6-mer frequency, TF over GST control) | 1.32 fold enrichment (6-mer frequency, TF over GST control) | 1.37 fold enrichment (6-mer frequency, TF over GST control) | 1.46 fold enrichment (6-mer frequency, TF over GST control) | 1.24 fold enrichment (6-mer frequency, TF over GST control) | 1.39 fold enrichment (6-mer frequency, TF over GST control)
7 | CCTCCT | 1.64 fold enrichment (6-mer frequency, TF over GST control) | 1.44 fold enrichment (6-mer frequency, TF over GST control) | 1.57 fold enrichment (6-mer frequency, TF over GST control) | 1.58 fold enrichment (6-mer frequency, TF over GST control) | 1.61 fold enrichment (6-mer frequency, TF over GST control) | 1.9 fold enrichment (6-mer frequency, TF over GST control) | 1.46 fold enrichment (6-mer frequency, TF over GST control) | 1.55 fold enrichment (6-mer frequency, TF over GST control)
8 | TGGTAA | 1.27 fold enrichment (6-mer frequency, TF over GST control) | 1.25 fold enrichment (6-mer frequency, TF over GST control) | 1.32 fold enrichment (6-mer frequency, TF over GST control) | 1.19 fold enrichment (6-mer frequency, TF over GST control) | 1.4 fold enrichment (6-mer frequency, TF over GST control) | 1.23 fold enrichment (6-mer frequency, TF over GST control) | 1.15 fold enrichment (6-mer frequency, TF over GST control) | 1.25 fold enrichment (6-mer frequency, TF over GST control)
9 | CTACGC | 1.72 fold enrichment (6-mer frequency, TF over GST control) | 1.5 fold enrichment (6-mer frequency, TF over GST control) | 1.59 fold enrichment (6-mer frequency, TF over GST control) | 1.56 fold enrichment (6-mer frequency, TF over GST control) | 1.42 fold enrichment (6-mer frequency, TF over GST control) | 1.49 fold enrichment (6-mer frequency, TF over GST control) | 1.59 fold enrichment (6-mer frequency, TF over GST control) | 1.64 fold enrichment (6-mer frequency, TF over GST control)
10 | TAAAAG | 1.2 fold enrichment (6-mer frequency, TF over GST control) | 1.1 fold enrichment (6-mer frequency, TF over GST control) | 1.18 fold enrichment (6-mer frequency, TF over GST control) | 1.08 fold enrichment (6-mer frequency, TF over GST control) | 1.19 fold enrichment (6-mer frequency, TF over GST control) | 1.16 fold enrichment (6-mer frequency, TF over GST control) | 1.12 fold enrichment (6-mer frequency, TF over GST control) | 1.23 fold enrichment (6-mer frequency, TF over GST control)
11 | AATGTC | 1.17 fold enrichment (6-mer frequency, TF over GST control) | 1.22 fold enrichment (6-mer frequency, TF over GST control) | 1.27 fold enrichment (6-mer frequency, TF over GST control) | 1.36 fold enrichment (6-mer frequency, TF over GST control) | 1.23 fold enrichment (6-mer frequency, TF over GST control) | 1.38 fold enrichment (6-mer frequency, TF over GST control) | 1.23 fold enrichment (6-mer frequency, TF over GST control) | 1.21 fold enrichment (6-mer frequency, TF over GST control)
12 | TTAACC | 1.23 fold enrichment (6-mer frequency, TF over GST control) | 1.32 fold enrichment (6-mer frequency, TF over GST control) | 1.29 fold enrichment (6-mer frequency, TF over GST control) | 1.35 fold enrichment (6-mer frequency, TF over GST control) | 1.23 fold enrichment (6-mer frequency, TF over GST control) | 1.28 fold enrichment (6-mer frequency, TF over GST control) | 1.38 fold enrichment (6-mer frequency, TF over GST control) | 1.32 fold enrichment (6-mer frequency, TF over GST control)
13 | TCCACA | 1.31 fold enrichment (6-mer frequency, TF over GST control) | 1.24 fold enrichment (6-mer frequency, TF over GST control) | 1.29 fold enrichment (6-mer frequency, TF over GST control) | 1.25 fold enrichment (6-mer frequency, TF over GST control) | 1.17 fold enrichment (6-mer frequency, TF over GST control) | 1.13 fold enrichment (6-mer frequency, TF over GST control) | 1.2 fold enrichment (6-mer frequency, TF over GST control) | 1.25 fold enrichment (6-mer frequency, TF over GST control)
14 | ACACTT | 1.51 fold enrichment (6-mer frequency, TF over GST control) | 1.64 fold enrichment (6-mer frequency, TF over GST control) | 1.76 fold enrichment (6-mer frequency, TF over GST control) | 1.61 fold enrichment (6-mer frequency, TF over GST control) | 1.78 fold enrichment (6-mer frequency, TF over GST control) | 2.02 fold enrichment (6-mer frequency, TF over GST control) | 1.66 fold enrichment (6-mer frequency, TF over GST control) | 1.95 fold enrichment (6-mer frequency, TF over GST control)
15 | AACAAC | 1.35 fold enrichment (6-mer frequency, TF over GST control) | 1.25 fold enrichment (6-mer frequency, TF over GST control) | 1.33 fold enrichment (6-mer frequency, TF over GST control) | 1.27 fold enrichment (6-mer frequency, TF over GST control) | 1.3 fold enrichment (6-mer frequency, TF over GST control) | 1.28 fold enrichment (6-mer frequency, TF over GST control) | 1.37 fold enrichment (6-mer frequency, TF over GST control) | 1.35 fold enrichment (6-mer frequency, TF over GST control)
